# PubChem BioAssay (NCATS)
# Inconclusive results are not listed. Entries that show only a call come without a potency. A number with no mark means an inactive call. The source made the active and inactive calls. Calls come from the whole dose curve; as a rule, active = well fitted curve in the direction sought with a large enough effect; inconclusive = small, poorly fitted or top-dose-only effect, or another doubt; inactive = no such curve, though single readings can be large; an effect the other way counts as inactive or inconclusive.
# Columns and labels:
# [1] = biological target: Cytochrome P450 2D6 (Homo sapiens) (UniProt P10635); assay: qHTS Assay for Inhibitors and Substrates of Cytochrome P450 2D6 (AID 891); note: nearly all actives have a fitted effect of over 60% in size; note: potency is the fitted concentration of half-maximal effect
# Chain of Cytochrome P450 2D6 (Homo sapiens) (P10635 whole entry, looked up): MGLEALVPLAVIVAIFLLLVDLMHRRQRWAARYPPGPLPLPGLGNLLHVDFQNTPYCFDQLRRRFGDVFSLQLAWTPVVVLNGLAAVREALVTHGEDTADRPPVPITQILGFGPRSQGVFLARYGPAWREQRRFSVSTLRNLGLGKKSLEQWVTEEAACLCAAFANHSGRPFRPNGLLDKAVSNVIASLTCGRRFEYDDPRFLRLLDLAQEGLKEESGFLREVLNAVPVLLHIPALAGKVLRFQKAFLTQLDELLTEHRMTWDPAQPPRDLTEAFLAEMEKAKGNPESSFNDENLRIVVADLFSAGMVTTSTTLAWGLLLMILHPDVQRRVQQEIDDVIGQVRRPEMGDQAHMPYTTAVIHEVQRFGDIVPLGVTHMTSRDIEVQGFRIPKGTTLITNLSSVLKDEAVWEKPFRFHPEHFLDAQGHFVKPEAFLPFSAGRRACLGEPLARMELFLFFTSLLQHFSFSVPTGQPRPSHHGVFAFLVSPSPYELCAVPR
# Outline: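 Luminescent read-out of luciferin formed by 5 nM human CYP2D6 demethylating 30 uM Luciferin-ME EGE (Km level) over 60 min at room temperature after NADPH regeneration addition. Data normalized to full inhibition by 1.43 uM quinidine.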
# [2] = biological target: ATP-dependent 6-phosphofructokinase (Trypanosoma brucei brucei) (UniProt O15648); assay: qHTS Assay to Find Inhibitors of T. brucei phosphofructokinase: hit validation (AID 492961);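 note: luminescence reports ADP formed as PFK phosphorylates fructose-6-phosphate with ATP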
# Chain of ATP-dependent 6-phosphofructokinase (Trypanosoma brucei brucei) (O15648 whole entry, looked up): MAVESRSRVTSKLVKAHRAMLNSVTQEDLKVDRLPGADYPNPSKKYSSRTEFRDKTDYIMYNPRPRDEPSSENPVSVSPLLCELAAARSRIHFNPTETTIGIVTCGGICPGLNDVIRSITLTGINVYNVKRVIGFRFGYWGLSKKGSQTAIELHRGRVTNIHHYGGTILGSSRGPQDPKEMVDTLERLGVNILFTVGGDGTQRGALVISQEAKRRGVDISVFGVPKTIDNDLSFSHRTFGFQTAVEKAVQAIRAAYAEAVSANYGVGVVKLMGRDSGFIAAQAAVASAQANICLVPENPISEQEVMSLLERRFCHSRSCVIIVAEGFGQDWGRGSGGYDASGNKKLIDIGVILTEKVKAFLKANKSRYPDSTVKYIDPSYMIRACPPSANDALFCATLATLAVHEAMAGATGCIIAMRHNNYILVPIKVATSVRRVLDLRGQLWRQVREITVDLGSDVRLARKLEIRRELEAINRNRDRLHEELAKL
# Outline: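 Inhibition of parasite PFK is measured as reduced ADP formation, quantified via luciferase after ATP depletion. Assay used 0.1 mM ATP, 0.5 mM F6P, 1.25 nM enzyme, 45 min incubation.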
# [3] = qHTS profiling for inhibitors of Plasmodium falciparum proliferation (AID 504749); note: potency is the fitted concentration of half-maximal effect; for all read-outs here: nearly all actives have a fitted effect of over 60% in size; details: P. falciparum in erythrocytes, SYBR Green DNA, 72 h; for activity, negative = inhibition: at 28.7 µM (top of the series)
# Outline: (§1)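 Each compound contacts P. falciparum-infected red blood cells for 72 h at 37 C; lysis buffer (Tris, EDTA, saponin, Triton X, SYBR Green I) is added and fluorescence measured next morning; values normalized to controls.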
# 7G8 = assay: as above; details: P. falciparum in erythrocytes, SYBR Green DNA, 72 h; series mostly up to 28.7 µM
# Outline: as §1
# AS120 = assay: as above; details: P. falciparum in erythrocytes, SYBR Green DNA, 72 h; series mostly up to 28.7 µM
# Outline: as §1
# ATS189 = assay: as above; details: P. falciparum in erythrocytes, SYBR Green DNA, 72 h; series mostly up to 28.7 µM
# Outline: as §1
# ATS95 = assay: as above; details: P. falciparum in erythrocytes, SYBR Green DNA, 72 h; series mostly up to 28.7 µM
# Outline: as §1
# C2A = assay: as above; details: P. falciparum in erythrocytes, SYBR Green DNA, 72 h; series mostly up to 28.7 µM
# Outline: as §1
# CP191 = assay: as above; details: P. falciparum in erythrocytes, SYBR Green DNA, 72 h; series mostly up to 28.7 µM
# Outline: as §1
# CP237 = assay: as above; details: P. falciparum in erythrocytes, SYBR Green DNA, 72 h; series mostly up to 28.7 µM
# Outline: as §1
# CP266 = assay: as above; details: P. falciparum in erythrocytes, SYBR Green DNA, 72 h; series mostly up to 28.7 µM
# Outline: as §1
# Dd2 = assay: as above; details: P. falciparum in erythrocytes, SYBR Green DNA, 72 h; series mostly up to 28.7 µM
# Outline: as §1
# ECU = assay: as above; details: P. falciparum in erythrocytes, SYBR Green DNA, 72 h; series mostly up to 28.7 µM
# Outline: as §1
# GB4 = assay: as above; details: P. falciparum in erythrocytes, SYBR Green DNA, 72 h; series mostly up to 28.7 µM
# Outline: as §1
# HB3 = assay: as above; details: P. falciparum in erythrocytes, SYBR Green DNA, 72 h; series mostly up to 28.7 µM
# Outline: as §1
# P93_24 = assay: as above; details: P. falciparum in erythrocytes, SYBR Green DNA, 72 h; series mostly up to 28.7 µM
# Outline: as §1
# P94_40 = assay: as above; details: P. falciparum in erythrocytes, SYBR Green DNA, 72 h; series mostly up to 28.7 µM
# Outline: as §1
# PAD = assay: as above; details: P. falciparum in erythrocytes, SYBR Green DNA, 72 h; series mostly up to 28.7 µM
# Outline: as §1
# TAB109 = assay: as above; details: P. falciparum in erythrocytes, SYBR Green DNA, 72 h; series mostly up to 28.7 µM
# Outline: as §1
# TAB113 = assay: as above; details: P. falciparum in erythrocytes, SYBR Green DNA, 72 h; series mostly up to 28.7 µM
# Outline: as §1
smiles,measurement,setting,value
CCC/C=C(\CCC)C(NS(=O)(=O)c1cccs1)c1ccc(C(=O)OC)cc1 (stereo not drawn),Potency,[1],6.31 µM (active)
CN1[C@H]2CC(OC(=O)[C@H](CO)c3ccccc3)C[C@H]1[C@H]1O[C@H]12 (stereo partly drawn),Potency,[2],inactive
same,"activity, negative = inhibition",[3]; parasite line A,1.25%
same,"activity, negative = inhibition",[3]; parasite line B,-7.4%
same,Potency,7G8,inactive
same,Potency,AS120,inactive
same,Potency,ATS189,inactive
same,Potency,ATS95,inactive
same,Potency,C2A,inactive
same,Potency,CP191,inactive
same,Potency,CP237,inactive
same,Potency,CP266,inactive
same,Potency,Dd2,inactive
same,Potency,ECU,inactive
same,Potency,GB4,inactive
same,Potency,HB3,inactive
same,Potency,P93_24,inactive
same,Potency,P94_40,inactive
same,Potency,PAD,inactive
same,Potency,TAB109,inactive
same,Potency,TAB113,inactive
CC(C)[C@@H](CC(=O)N[C@@H]1CCNC[C@H]1C(=O)N[C@H](CC(=O)N[C@@H](CCC(=O)O)CC(=O)O)Cc1c[nH]c2ccccc12)NC(=O)C[C@H](Cc1c[nH]c2ccccc12)NC(=O)[C@@H]1CNCC[C@H]1N,Potency,[1],inactive
CO[C@H]1/C=C/O[C@@]2(C)Oc3c(C)c(O)c4c(O)c(c5c(c4c3C2=O)NC2(CCN(CC(C)C)CC2)N=5)=NC(=O)/C(C)=C\C=C\[C@H](C)[C@H](O)[C@@H](C)[C@@H](O)[C@@H](C)[C@H](OC(C)=O)[C@@H]1C,Potency,[2],inactive
same,Potency,[3]; parasite line B,4.47 µM (active)
same,Potency,7G8,7.08 µM (active)
same,Potency,AS120,12.6 µM (active)
same,Potency,ATS189,5.01 µM (active)
same,Potency,ATS95,8.91 µM (active)
same,Potency,C2A,8.91 µM (active)
same,Potency,CP191,8.91 µM (active)
same,Potency,CP237,10 µM (active)
same,Potency,CP266,inactive
same,Potency,Dd2,7.94 µM (active)
same,Potency,ECU,7.94 µM (active)
same,Potency,GB4,12 µM (active)
same,Potency,HB3,11.2 µM (active)
same,Potency,P93_24,6.31 µM (active)
same,Potency,P94_40,8.91 µM (active)
same,Potency,PAD,10 µM (active)
same,Potency,TAB109,11.2 µM (active)
same,Potency,TAB113,7.94 µM (active)
COc1cc2c(c(OC)c1OC)-c1ccc(OC)c(=O)cc1[C@H](NC(C)=O)CC2,Potency,[1],inactive
same,outcome,[1],inactive
